Reference: publication PMC10812921, “Transcriptional Coactivator BOB1 (OBF1, OCA-B) Modulates the Specificity of DNA Recognition by the POU-Domain Factors OCT1 and OCT2 in a Monomeric Configuration”

Columns and labels:
POU1 (OCT1 POU domain) = POU1 (OCT1 POU domain) (human, UniProt P14859 260-458); assay: EMSA-SELEX-seq; no BOB1; 20 mM Tris-HCl pH 7.6, 140 mM NaCl, 10% glycerol, 0.5 mM EDTA, 0.05% Triton X-100, 0.1 mg/mL BSA, 0.1 mg/mL poly(dI-dC), 5 mM DTT, room temperature, 20 min; high values mean tight binding; settings: protein: recombinant; dsDNA, one strand shown
Sequence of POU1 (OCT1 POU domain) (P14859 260-458): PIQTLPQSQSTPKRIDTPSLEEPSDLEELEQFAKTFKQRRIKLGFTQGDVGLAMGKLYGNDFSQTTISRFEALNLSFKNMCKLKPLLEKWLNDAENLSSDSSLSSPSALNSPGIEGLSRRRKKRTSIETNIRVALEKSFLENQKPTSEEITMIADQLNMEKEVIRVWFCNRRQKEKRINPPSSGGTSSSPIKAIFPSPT
In short: (§1)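 Binding preference means the percentage of sequenced 8-mers matching a motif pattern. Tagged POU-domain proteins (30 ng), expressed in E. coli BL21, purified under denaturing conditions and renatured, were mixed with 300 ng of a PCR-amplified double-stranded random 35-nt library, with or without 28 ng coactivator protein, for 20 min at RT in 20 μL Tris–HCl pH 7.6 binding buffer. Selection was repeated over four rounds of excising complex bands from native 6% PAGE, eluting and PCR amplification, followed by Illumina sequencing.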

POU2 (OCT2 POU domain) = molecular target: T1, POU2 (OCT2 POU domain) (human, UniProt P09086 175-386); assay: as above; settings: protein: recombinant; dsDNA, one strand shown
T1 sequence: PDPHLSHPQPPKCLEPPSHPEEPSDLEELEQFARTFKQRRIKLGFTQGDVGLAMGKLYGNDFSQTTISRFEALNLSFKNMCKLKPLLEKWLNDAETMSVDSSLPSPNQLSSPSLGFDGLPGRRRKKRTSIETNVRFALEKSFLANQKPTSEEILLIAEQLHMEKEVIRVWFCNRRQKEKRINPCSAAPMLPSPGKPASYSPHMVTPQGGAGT
In short: as §1

[1] = molecular target: POU1 (OCT1 POU domain);BOB1 (OBF1, OCA-B) (human;human, UniProt P14859;Q16633 260-458;1-256, |); assay: EMSA-SELEX-seq; with BOB1 (ternary complex band); 20 mM Tris-HCl pH 7.6, 140 mM NaCl, 10% glycerol, 0.5 mM EDTA, 0.05% Triton X-100, 0.1 mg/mL BSA, 0.1 mg/mL poly(dI-dC), 5 mM DTT, room temperature, 20 min; high values mean tight binding; settings: protein: recombinant;recombinant; copies: 1;1; dsDNA, one strand shown
In short: as §1

[2] = molecular target: T2, POU2 (OCT2 POU domain);BOB1 (OBF1, OCA-B) (human;human, UniProt P09086;Q16633 175-386;1-256, |); assay: as above; settings: protein: recombinant;recombinant; copies: 1;1; dsDNA, one strand shown
T2 sequence 1: T1 sequence
T2 sequence 2: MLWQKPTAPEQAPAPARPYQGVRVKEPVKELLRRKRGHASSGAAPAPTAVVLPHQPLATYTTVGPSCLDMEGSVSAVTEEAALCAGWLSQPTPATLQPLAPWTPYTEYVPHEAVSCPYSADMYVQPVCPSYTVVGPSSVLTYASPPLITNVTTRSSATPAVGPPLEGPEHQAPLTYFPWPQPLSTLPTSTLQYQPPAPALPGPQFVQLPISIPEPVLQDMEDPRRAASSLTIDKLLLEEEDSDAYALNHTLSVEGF
In short: as §1

Row | Sequence | binding signal (POU1 (OCT1 POU domain)) | binding signal (POU2 (OCT2 POU domain)) | binding signal [1] | binding signal [2]
1 | ATTTGAAA | 0.142 % of ANNNNAAN 8-mers | 0.0995 % of ANNNNAAN 8-mers | 0.178 % of ANNNNAAN 8-mers | 0.0933 % of ANNNNAAN 8-mers
2 | AAGCAAAA | 0.142 % of ANNNNAAN 8-mers | 0.0898 % of ANNNNAAN 8-mers | 0.204 % of ANNNNAAN 8-mers | 0.106 % of ANNNNAAN 8-mers
3 | ACGTCAAT | 0.0339 % of ANNNNAAN 8-mers | 0.0426 % of ANNNNAAN 8-mers | 0.0269 % of ANNNNAAN 8-mers | 0.0322 % of ANNNNAAN 8-mers
4 | ATATAAAG | 0.0725 % of ANNNNAAN 8-mers | 0.088 % of ANNNNAAN 8-mers | 0.0597 % of ANNNNAAN 8-mers | 0.0603 % of ANNNNAAN 8-mers
5 | AAAGCAAT | 0.05 % of ANNNNAAN 8-mers | 0.0455 % of ANNNNAAN 8-mers | 0.0652 % of ANNNNAAN 8-mers | 0.0371 % of ANNNNAAN 8-mers
6 | AGGGAAAA | 0.205 % of ANNNNAAN 8-mers | 0.119 % of ANNNNAAN 8-mers | 0.28 % of ANNNNAAN 8-mers | 0.119 % of ANNNNAAN 8-mers
7 | ATAATAAC | 0.0873 % of ANNNNAAN 8-mers | 0.101 % of ANNNNAAN 8-mers | 0.0496 % of ANNNNAAN 8-mers | 0.0603 % of ANNNNAAN 8-mers
8 | AGCCTAAA | 0.0271 % of ANNNNAAN 8-mers | 0.0316 % of ANNNNAAN 8-mers | 0.0191 % of ANNNNAAN 8-mers | 0.0206 % of ANNNNAAN 8-mers
9 | ATCCAAAA | 0.0591 % of ANNNNAAN 8-mers | 0.0414 % of ANNNNAAN 8-mers | 0.0722 % of ANNNNAAN 8-mers | 0.0446 % of ANNNNAAN 8-mers
10 | AATTTAAG | 0.15 % of ANNNNAAN 8-mers | 0.142 % of ANNNNAAN 8-mers | 0.144 % of ANNNNAAN 8-mers | 0.12 % of ANNNNAAN 8-mers
11 | AGAGGAAG | 0.0358 % of ANNNNAAN 8-mers | 0.0432 % of ANNNNAAN 8-mers | 0.0441 % of ANNNNAAN 8-mers | 0.0413 % of ANNNNAAN 8-mers
12 | AAGAAAAT | 0.158 % of ANNNNAAN 8-mers | 0.125 % of ANNNNAAN 8-mers | 0.226 % of ANNNNAAN 8-mers | 0.0958 % of ANNNNAAN 8-mers
13 | AGCATAAC | 0.082 % of ANNNNAAN 8-mers | 0.099 % of ANNNNAAN 8-mers | 0.0207 % of ANNNNAAN 8-mers | 0.038 % of ANNNNAAN 8-mers
14 | AATAGAAC | 0.0381 % of ANNNNAAN 8-mers | 0.0541 % of ANNNNAAN 8-mers | 0.0382 % of ANNNNAAN 8-mers | 0.0462 % of ANNNNAAN 8-mers
15 | ACTCGAAT | 0.0484 % of ANNNNAAN 8-mers | 0.0518 % of ANNNNAAN 8-mers | 0.0402 % of ANNNNAAN 8-mers | 0.0504 % of ANNNNAAN 8-mers
16 | AAGAGAAA | 0.0511 % of ANNNNAAN 8-mers | 0.0621 % of ANNNNAAN 8-mers | 0.0531 % of ANNNNAAN 8-mers | 0.038 % of ANNNNAAN 8-mers
17 | AGGGGAAC | 0.0416 % of ANNNNAAN 8-mers | 0.0414 % of ANNNNAAN 8-mers | 0.0355 % of ANNNNAAN 8-mers | 0.0487 % of ANNNNAAN 8-mers
18 | AGATAAAG | 0.0439 % of ANNNNAAN 8-mers | 0.0495 % of ANNNNAAN 8-mers | 0.0359 % of ANNNNAAN 8-mers | 0.0281 % of ANNNNAAN 8-mers
19 | ATTCAAAC | 0.153 % of ANNNNAAN 8-mers | 0.15 % of ANNNNAAN 8-mers | 0.199 % of ANNNNAAN 8-mers | 0.125 % of ANNNNAAN 8-mers
20 | ACAGTAAC | 0.0149 % of ANNNNAAN 8-mers | 0.0242 % of ANNNNAAN 8-mers | 0.0148 % of ANNNNAAN 8-mers | 0.0149 % of ANNNNAAN 8-mers
21 | ATTGTAAC | 0.0362 % of ANNNNAAN 8-mers | 0.0374 % of ANNNNAAN 8-mers | 0.0336 % of ANNNNAAN 8-mers | 0.0371 % of ANNNNAAN 8-mers
22 | ATTACAAC | 0.0313 % of ANNNNAAN 8-mers | 0.042 % of ANNNNAAN 8-mers | 0.0258 % of ANNNNAAN 8-mers | 0.0223 % of ANNNNAAN 8-mers
23 | ATGTTAAC | 0.0645 % of ANNNNAAN 8-mers | 0.0938 % of ANNNNAAN 8-mers | 0.0578 % of ANNNNAAN 8-mers | 0.0586 % of ANNNNAAN 8-mers
24 | ATAGGAAA | 0.131 % of ANNNNAAN 8-mers | 0.112 % of ANNNNAAN 8-mers | 0.213 % of ANNNNAAN 8-mers | 0.146 % of ANNNNAAN 8-mers
25 | ATCCAAAC | 0.0233 % of ANNNNAAN 8-mers | 0.0178 % of ANNNNAAN 8-mers | 0.0343 % of ANNNNAAN 8-mers | 0.0264 % of ANNNNAAN 8-mers
26 | AAGCAAAT | 0.378 % of ANNNNAAN 8-mers | 0.27 % of ANNNNAAN 8-mers | 0.906 % of ANNNNAAN 8-mers | 0.826 % of ANNNNAAN 8-mers
27 | ACAGCAAA | 0.0248 % of ANNNNAAN 8-mers | 0.0213 % of ANNNNAAN 8-mers | 0.0359 % of ANNNNAAN 8-mers | 0.0347 % of ANNNNAAN 8-mers
28 | ATTGTAAG | 0.0507 % of ANNNNAAN 8-mers | 0.0685 % of ANNNNAAN 8-mers | 0.0593 % of ANNNNAAN 8-mers | 0.0594 % of ANNNNAAN 8-mers
29 | ACATAAAT | 0.23 % of ANNNNAAN 8-mers | 0.251 % of ANNNNAAN 8-mers | 0.117 % of ANNNNAAN 8-mers | 0.177 % of ANNNNAAN 8-mers
30 | AAAATAAC | 0.0782 % of ANNNNAAN 8-mers | 0.0696 % of ANNNNAAN 8-mers | 0.0816 % of ANNNNAAN 8-mers | 0.0735 % of ANNNNAAN 8-mers
